Measured values as given in PubChem BioAssay (NCATS).
Several values for one entry are separate records, joined by “and”; a condition that tells them apart may be missing. Equal values may be shown once. Inconclusive results are not listed. Where a call stands in place of a potency, no number is given. Values without a mark were called inactive. Activity calls are given as the source filed them. Unless noted, the call rests on the fitted dose curve; in most records, active means well fitted curve in the direction sought with a large enough effect in the repeat runs; inconclusive means weak or mixed curves; inactive means no such curve, though single readings can be large; an effect the other way counts as inactive or inconclusive.

Legend:
[1] = biological target: Calcium and integrin-binding protein 1 (Homo sapiens) (UniProt Q99828); assay: Primary qHTS for Identification of Calcium Integrin Binding Protein 1 (CIB1) Competitor (AID 1508620; active means well fitted curve in the direction sought with a large enough effect; an effect the other way counts as inactive or inconclusive;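 further: GST tagged CIB1 binding a fluorescein labelled alphaIIb integrin peptide tracer; top concentration of the series differs between compounds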)
Summary of the method: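 Fluorescence polarization competition: GST-tagged CIB1 (1 uM final) preincubated with compound 15 min at room temperature, then FITC-labelled alphaIIb peptide (100 nM final) added. After 15 min at room temperature, polarization read at Ex 480/Em 540.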

[2] = biological target: Cytochrome P450 2D6 (Homo sapiens) (UniProt P10635); assay: Cytochrome P450 family 2 subfamily D member 6 (CYP2D6) small molecule antagonists: luciferase biochemical (cell-free) qHTS assay (AID 1645840); further: nearly all actives have a fitted effect of over 55% in size; further: potency means the concentration at half of the fitted maximal effect; on activity change, negative = inhibition: series mostly up to about 57 µM
Summary of the method: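 P450-Glo luminescent screen: recombinant CYP2D6 enzyme–proluciferin substrate mix preincubated with compound 10 min at room temperature, then NADPH regeneration added for 1 h at room temperature. Detection reagent added for 20 min; luciferin light read as relative luminescence units.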

[3] = biological target: Cytochrome P450 2C9 (Homo sapiens) (UniProt P11712); assay: Cytochrome P450 family 2 subfamily C member 9 (CYP2C9) small molecule antagonists: luciferase biochemical (cell-free) qHTS assay (AID 1645842); further: nearly all actives have a fitted effect of over 55% in size; further: potency means the concentration at half of the fitted maximal effect; on activity change, negative = inhibition: series mostly up to about 57 µM
Summary of the method: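 Luminescence, after 20 min with luciferin detection reagent, reflected CYP2C9 turnover during a 1 h NADPH-driven reaction at 37C. Enzyme-substrate mix contained 0.4% bovine serum albumin and was preincubated with compound 10 min at room temperature.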

[4] = biological target: N-terminal Xaa-Pro-Lys N-methyltransferase 1 (Homo sapiens) (UniProt Q9BV86); assay: Confirmatory qHTS for Inhibitors of N-terminal methyltransferase 1 (NTMT1): MTaseGlo Assay (AID 1645874; active means well fitted curve in the direction sought with a large enough effect; an effect the other way counts as inactive or inconclusive; further: nearly all actives have a fitted effect of over 65% in size; further: potency means the concentration at half of the fitted maximal effect;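 on activity change, negative = inhibition: luminescence from SAH made as NTMT1 methylates SPKRIA peptide using SAM; series mostly up to about 100 µM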)
Summary of the method: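 Preincubation of NTMT1 (125 nM) plus SAM (100 uM) with test compounds lasted 15 min; methylation of 1 uM SPKRIA then proceeded 30 min in the dark at room temperature. Luciferase signal reported SAH produced.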

N-terminal Xaa-Pro-Lys N-methyltransferase 1 (Homo sapiens), sequence (Q9BV86 whole entry, looked up): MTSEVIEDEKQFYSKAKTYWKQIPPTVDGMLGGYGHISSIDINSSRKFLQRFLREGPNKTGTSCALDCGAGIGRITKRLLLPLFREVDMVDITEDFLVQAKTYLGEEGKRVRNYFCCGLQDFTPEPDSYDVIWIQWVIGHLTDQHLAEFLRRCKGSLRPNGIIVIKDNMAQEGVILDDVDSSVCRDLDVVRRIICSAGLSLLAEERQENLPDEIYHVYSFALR
Cytochrome P450 2C9 (Homo sapiens), sequence (P11712 whole entry, looked up): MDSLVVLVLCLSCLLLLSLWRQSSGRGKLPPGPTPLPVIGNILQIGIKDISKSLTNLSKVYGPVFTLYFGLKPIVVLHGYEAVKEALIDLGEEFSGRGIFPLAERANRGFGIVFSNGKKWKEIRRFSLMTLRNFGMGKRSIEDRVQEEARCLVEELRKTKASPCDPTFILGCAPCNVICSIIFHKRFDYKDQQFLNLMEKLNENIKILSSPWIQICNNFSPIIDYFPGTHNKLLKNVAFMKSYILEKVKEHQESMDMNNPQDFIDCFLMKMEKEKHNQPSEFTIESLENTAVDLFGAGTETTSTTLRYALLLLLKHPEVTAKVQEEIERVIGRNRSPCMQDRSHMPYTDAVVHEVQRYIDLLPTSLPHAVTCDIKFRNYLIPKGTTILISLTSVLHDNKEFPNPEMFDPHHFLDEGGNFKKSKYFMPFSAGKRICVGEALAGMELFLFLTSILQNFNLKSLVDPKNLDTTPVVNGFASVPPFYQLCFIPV
Calcium and integrin-binding protein 1 (Homo sapiens), sequence (Q99828 whole entry, looked up): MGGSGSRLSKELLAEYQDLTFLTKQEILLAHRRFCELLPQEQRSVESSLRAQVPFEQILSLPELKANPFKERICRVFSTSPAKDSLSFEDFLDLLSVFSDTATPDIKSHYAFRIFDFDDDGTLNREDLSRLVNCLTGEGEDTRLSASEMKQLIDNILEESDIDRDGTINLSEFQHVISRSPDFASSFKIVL
Cytochrome P450 2D6 (Homo sapiens), sequence (P10635 whole entry, looked up): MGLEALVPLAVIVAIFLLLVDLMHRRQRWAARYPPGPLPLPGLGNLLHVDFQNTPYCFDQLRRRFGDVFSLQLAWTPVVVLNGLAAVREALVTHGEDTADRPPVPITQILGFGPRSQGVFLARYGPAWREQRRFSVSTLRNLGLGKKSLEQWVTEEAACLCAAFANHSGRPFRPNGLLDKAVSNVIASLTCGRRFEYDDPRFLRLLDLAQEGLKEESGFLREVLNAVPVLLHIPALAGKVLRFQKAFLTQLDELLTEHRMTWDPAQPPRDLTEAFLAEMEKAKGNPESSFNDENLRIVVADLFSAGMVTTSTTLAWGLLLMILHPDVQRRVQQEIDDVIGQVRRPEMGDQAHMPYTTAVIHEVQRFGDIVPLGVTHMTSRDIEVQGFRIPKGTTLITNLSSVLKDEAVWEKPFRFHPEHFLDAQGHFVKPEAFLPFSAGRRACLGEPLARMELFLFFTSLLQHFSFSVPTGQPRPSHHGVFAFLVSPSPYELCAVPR

Compound: O=C(O)c1n[nH]c2c1C[C@H]1C[C@@H]21
- Potency [1]: inactive
- Potency [2]: inactive
- Potency [3]: inactive

Compound: COc1cccc(-n2nc(C(=O)O)cc2-c2ccc(C3CCCCC3)c(Cl)c2)c1
- Potency [1]: inactive
- Potency [3]: inactive

Compound: CC(=O)NCCCCn1c2c(c3ccccc31)C(=O)NCC2
- Potency [1]: inactive
- Potency [2]: inactive
- Potency [3]: inactive

Compound: CC(C)(C)NCc1cc(Nc2ccnc3cc(Cl)ccc23)c2c(c1O)CCCC2
- activity change, negative = inhibition [1]: -3.89% [at 1.07 µM]
- activity change, negative = inhibition [3]: -23.1% [at 11.5 µM]

Compound: C[C@H](NCc1ccc(OCc2ccccc2F)cc1)C(N)=O
- Potency [1]: inactive
- Potency [3]: inactive

Compound: CCOc1ccc(C(Nc2ccccn2)c2ccc3ccc(C)nc3c2O)cc1C (stereo not given)
- Potency [1]: inactive
- Potency [2]: inactive
- Potency [3]: 4.77 µM (active)

Compound: Cc1onc(-c2ccccc2)c1C(=O)N[C@@H]1C(=O)N2[C@@H]1SC(C)(C)[C@@H]2C(=O)O
- Potency [1]: inactive
- Potency [2]: inactive
- Potency [3]: inactive

Compound: CCn1c2ccccc2c2cc(CNC)ccc21
- Potency [1]: inactive
- Potency [2]: 9.52 µM (active)
- Potency [3]: inactive

Compound: CC(C)(C)NCC(O)COc1cccc2c1CCCC2=O (stereo not given)
- Potency [1]: inactive
- Potency [3]: inactive

Compound: CC[C@H]1OC(=O)C[C@@H](O)[C@H](C)[C@@H](O[C@@H]2O[C@H](C)[C@@H](O)[C@H](N(C)C)[C@H]2O)[C@@H](CCN2C[C@H](C)C[C@H](C)C2)C[C@@H](C)C(=O)/C=C/C(C)=C/[C@@H]1CO[C@@H]1O[C@H](C)[C@@H](O)[C@@H](OC)[C@H]1OC
- Potency [1]: inactive
- Potency [3]: inactive

Compound: O=C1NC(=Nc2ccccc2F)S/C1=C\c1ccc(C(=O)O)cc1
- Potency [1]: inactive
- Potency [2]: inactive
- Potency [3]: 10.7 µM (active)

Compound: C(#Cc1cccc(CN2CCOCC2)c1)CCN1CCCCC1
- Potency [1]: inactive
- Potency [3]: inactive

Compound: O=C(CCCCc1ccc2ccccc2c1)C(F)(F)F
- Potency [1]: inactive
- Potency [3]: 9.52 µM (active)

Compound: COc1cc2c(cc1OC)CN(C(=O)[C@@H](NCc1ccncc1)C(C)(C)C)CC2
- Potency [1]: inactive
- Potency [3]: 1.69 µM (active)

Compound: COC(=O)[C@H](CC1C=NC=N1)NCC12CC3CC(CC(C3)C1)C2 (stereo not given in full)
- Potency [1]: inactive
- Potency [2]: inactive
- Potency [3]: inactive

Compound: C=Cc1cc(O)cc2nc(-c3ccc(O)c(F)c3)oc12
- Potency [1]: inactive
- Potency [2]: 21.3 µM (active)
- Potency [4]: 44.7 µM (active)

Compound: COc1c(C)c(C(=O)c2ccc(N)c(C(=O)O)c2)n2ccccc12
- Potency [1]: inactive
- Potency [2]: inactive
- Potency [3]: 12 µM (active) and 10.7 µM (active)
- Potency [4]: inactive

Compound: CCc1c(CC(N)=O)c2cc(OCCCP(=O)(O)O)ccc2n1Cc1ccccc1
- Potency [1]: inactive
- Potency [2]: inactive
- Potency [3]: inactive

Compound: CCn1cc(C2=NOC(C(=O)Nc3c(C)n(C)n(-c4ccccc4)c3=O)C2)c(C)n1 (stereo not given)
- Potency [1]: inactive
- Potency [3]: 1.9 µM (active)

Compound: CC1(C)CCC(C)(C)c2cc3c(cc21)Sc1ccccc1N=C3c1ccc(C(=O)O)cc1
- Potency [1]: inactive
- Potency [3]: inactive

Compound: CC(C)(O)c1ccc2c(c1)C(=O)CC1[C@](C)(CO)CCC[C@]21C (stereo not given in full)
- Potency [1]: inactive
- Potency [4]: inactive

Compound: O=C(NCc1ccc(OC(F)(F)F)cc1)C1c2ccccc2C(=O)N1C1CCOCC1 (stereo not given)
- Potency [1]: inactive
- Potency [3]: 12 µM (active)

Compound: COc1cc(NC(=O)c2ccccn2)ccc1Cl
- Potency [1]: inactive
- Potency [2]: 23.9 µM (active)
- Potency [3]: 23.9 µM (active)

Compound: CC1(C)CC(=O)N(CCCCN2CCN(c3ncccn3)CC2)C(=O)C1
- Potency [1]: inactive
- Potency [2]: inactive
- Potency [3]: inactive

Compound: CNC(=O)O[C@H]1COc2ccc(N3CCN(C4COC4)CC3)cc2[C@@H]1NC(=O)c1ccc(F)cc1
- Potency [1]: inactive
- Potency [2]: inactive
- Potency [3]: inactive

Compound: O=C(c1ccc(F)cc1)C1CCN(CCn2c(=O)nc3n(c2=O)CCCC3)CC1
- Potency [1]: inactive
- Potency [3]: inactive

Compound: COc1cc(N2CCC(O)CC2)ccc1Nc1cc(Nc2ccccc2S(=O)(=O)C(C)C)c2cc[nH]c2n1
- Potency [1]: inactive
- Potency [3]: 6.61 µM (active)

Compound: CC(NCc1ccc(OCc2cccc(F)c2)cc1)C(N)=O (stereo not given)
- Potency [1]: inactive
- Potency [3]: inactive

Compound: CCOc1nc2cccc(C(=O)OCc3oc(=O)oc3C)c2n1Cc1ccc(-c2ccccc2-c2noc(O)n2)cc1
- Potency [1]: inactive
- Potency [3]: 3.38 µM (active)

Compound: O=C(c1ccc(C#Cc2cccc(F)c2)cn1)N1CC2CC2C1 (stereo not given)
- Potency [1]: inactive
- Potency [2]: 16.9 µM (active)
- Potency [3]: 23.9 µM (active)
